Source: PubChem BioAssay (National Center for Advancing Translational Sciences (NCATS))
Hits are enriched below; roughly 0.4% of the tested compounds scored in any of these assays.
UDG counterscr – counter-screen for AID inhibitors: uracil-DNA glycosylase inhibition | FRET deamination/UDG coupled assay, UDG read, 4 h | Potency, µM (series often up to 115 µM), hits mostly inhibitors | 0.14% of 91,000 active | AID 1347430; further: nearly all actives have a fitted effect of over 65% in size
AID inhibitor – activation induced cytidine deaminase inhibition. Q9GZX7. AID deamination FRET fluorescence, UDG-coupled, 4 h. Potency, µM (titrated, usually from 115 µM), usual class: inhibitors. 0.32% of 91,000 active. AID 1347428; further: nearly all actives have a fitted effect of over 25% in size
Target sequence (Q9GZX7 whole entry, looked up): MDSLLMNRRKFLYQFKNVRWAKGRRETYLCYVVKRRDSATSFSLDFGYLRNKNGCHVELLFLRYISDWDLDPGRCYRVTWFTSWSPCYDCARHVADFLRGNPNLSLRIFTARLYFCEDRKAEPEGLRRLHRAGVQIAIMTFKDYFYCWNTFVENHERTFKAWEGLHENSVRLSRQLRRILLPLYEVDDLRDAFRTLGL
Numbers stand for hits. The call rests on the fitted dose curve; in most records, active means well fitted curve in the direction sought with a large enough effect; inconclusive means small, poorly fitted or top-dose-only effect, or another doubt; inactive means no such curve, though single readings can be large; an effect the other way counts as inactive or inconclusive.

For Cc1[nH]c2ccc(C34CC5CC(CC(C5)C3)C4)cc2c1CCN the results were UDG counterscr inactive and AID inhibitor inactive.
`CCCCC12CN3CC(C)(CN(C1)C3c1ccccn1)C2=O` (centres undefined) gave UDG counterscr inactive and AID inhibitor inactive.
`O=C1C2CCCCC1CN(Cc1ccccc1)C2` gave UDG counterscr inactive and AID inhibitor inactive.
For Cc1ccccc1-n1c(/C=C/c2ccccc2F)nc2ccccc2c1=O the results were UDG counterscr inactive and AID inhibitor inactive.
`NCC(O)c1cc(O)c(O)cc1F` (centres undefined) gave UDG counterscr inactive and AID inhibitor 50µM.
`CC(Cc1cccc(Cl)c1)NC(=O)CCCNC(=O)C1CC1` (centres undefined) gave UDG counterscr inactive and AID inhibitor inactive.
Screening O=c1oc2ccccc2c(O)c1C(c1cccc(O)c1)c1c(O)c2ccccc2oc1=O returned UDG counterscr inactive and AID inhibitor 50µM.
COC(=O)c1ccc(CCN)cc1 was read as UDG counterscr inactive and AID inhibitor inactive.
CCOC(=O)C1=C(N)OC(C)=C(C(C)=O)C12C(=O)Nc1ccccc12 (centres undefined) was read as UDG counterscr inactive and AID inhibitor inactive.
COc1cc2c(c(OC)c1OC)CC(N)CCC2 (centres undefined) was read as UDG counterscr inactive and AID inhibitor inactive.
COc1ccc(OC)c(C(c2c(O)c3ccccc3oc2=O)c2c(C)n(C)n(-c3ccccc3)c2=O)c1 (centres undefined) was read as UDG counterscr inactive and AID inhibitor inactive.
For CCCC12CN3CC(C)(CN(C1)C3c1c(C)[nH]c(=O)[nH]c1=O)C2=O (centres undefined) the results were UDG counterscr inactive and AID inhibitor 10µM.
COc1ccc(-n2c(/C=C\c3ccccc3F)nc3ccccc3c2=O)c(OC)c1 was read as UDG counterscr 79µM and AID inhibitor inconclusive.
For Cc1c(C(c2ccc(O)cc2)c2c(O)c3ccccc3oc2=O)c(=O)n(-c2ccccc2)n1C (centres undefined) the results were UDG counterscr inactive and AID inhibitor inactive.
`Cc1cc(C(=O)C(Cl)(Cl)Cl)c(C)n1C` gave UDG counterscr inactive and AID inhibitor inactive.
For NC(Cc1cc(O)c(O)cc1O)C(=O)O (centres undefined) the results were UDG counterscr inactive and AID inhibitor 14µM.
For O=c1oc2ccccc2c(O)c1C(c1ccccc1)c1c(O)c2ccccc2oc1=O the results were UDG counterscr inactive and AID inhibitor 45µM.
Screening COc1ccccc1-n1c(/C=C/c2ccccc2)nc2ccccc2c1=O returned UDG counterscr inactive and AID inhibitor inactive.
